From PubChem BioAssay AID1117361 (Southern Research Institute, 2015) come the findings set out here.

The structures appear in SMILES notation. Hit rate of the full screen: of about 3,600 compounds, about 900 (25%) were called active. How the calls were made is not given here. Only a sample is shown. Potency and affinity values are given separately.

The target of the assay is Protein Tat (Human immunodeficiency virus type 1 group M subtype B (isolate HXB2)) (UniProt P04608). Kind of assay: HIV-1 Tat–TAR interaction blockers – biochemical, fluorescence polarization, FAM-labeled TAR RNA, counter-screen for Vif-APOBEC3G degradation inhibitor project, dose response (AID 1117361). The settings on record: Tat-TAR RNA binding; series mostly up to 100 µM; inhibition: at the top concentration.
Take `COc1ccc(CNS(=O)(=O)c2cc(Br)cc3c2N(C(C)=O)C(C)C3)cc1` (configuration not stated): the “inhibition” value is 0.82% (inactive).
The same measure, in the same setting: to `COCC(C)NC(=O)C1CC(c2cccc(Br)c2)=NO1` (configuration not stated) belongs 3.38% (inactive).
Still for that read-out and setting: to `COC(=O)CSC1=C(C#N)C(c2ccccc2)CC(=O)N1` (configuration not stated) belongs 2.03% (inactive); to `COc1ccc(C2C(C#N)=C(SCC(=O)Nc3ccc(C)cc3)NC3=C2C(=O)CC(C)(C)C3)cc1` (configuration not stated), 6.14% (inactive); to `CCCNC(=S)NC1CCCC1`, 2.7% (inactive).
Take `Cc1ccc(C(=O)CSc2ccccn2)cc1`: the “inhibition” value was 26.4% (inactive).
On the same count and under the same terms, to `Cc1nnc(SCc2cnc(-c3ccccc3)o2)[nH]c1=O` belongs 10.1% (inactive); to `CCOc1cc(C2NC(=O)NC(O)(C(F)(F)F)C2C(=O)c2ccccc2)ccc1OC` (configuration not stated), 2.03% (inactive); to `CN(C)CCNc1ncnc2c1sc1nc(-c3ccccc3)c3c(c12)CCCC3`, 14.8% (inactive).
Consider `CSc1nc(N2CCOCC2)c2c3c(sc2n1)CCC3`, for which the “inhibition” value is 1.65% (inactive).
In the case of `Clc1ccccc1Nc1c2c(nc3ncnn13)CCC2`, the result was inactive.
As to `CC(=O)NCc1c(Cl)cccc1-n1cccc1`, the molecule was called inactive.
Consider `CCCS(=O)(=O)NCc1cn2c(C)csc2n1`, for which the “inhibition” value is 14.9% (inactive).
On the same count and under the same terms, to `CN(C(=O)COc1ncnc2sccc12)c1ccccc1` belongs 4.95% (inactive); to `COc1ccccc1NS(=O)(=O)c1cccs1`, 3.01% (inactive).
The same measure, in the same setting: the result for `CCCCNc1nc2ccccc2nc1NS(=O)(=O)c1cccs1` reads 13.5% (inactive).
For the molecule `Cc1cc(/C=C2\SC(=S)NC2=O)c(C)n1-c1ccc(O)cc1`, the molecule was called inactive.
In the case of `Cc1cc(/C=C2\SC(=S)NC2=O)c(C)n1-c1ccccc1`, the result was inactive.
Consider `CCc1ccc(-n2c(SCc3c(C)noc3C)nnc2-c2ccncc2)cc1`, for which the “inhibition” value was 1.36% (inactive).
Same read-out and setting: to `Cc1noc(C)c1C(=O)N1CCc2ccccc2C1` belongs 6.82% (inactive).
With `CCn1c(C(=O)N2CCc3ccccc3C2)cc2sccc21`, the “inhibition” value was 8.11% (inactive).
The same measure, in the same setting: to `CCC(C)(C)C1CCc2c(sc(NC(=O)c3ccoc3C)c2C(N)=O)C1` (configuration not stated) belongs 8.78% (inactive); to `COc1cc(NC(=O)c2nnn(Cc3ccc(SC)cc3)c2N)cc(OC)c1`, 2.7% (inactive).
With `Cc1ccc(SCC(=O)c2sc(-c3ccccc3)nc2C)cc1`, the outcome is “inactive [at 50 µM]”.
On to `COC(=O)c1ccc(Cl)c(NC(=O)CN(c2ccc3c(c2)OCO3)S(C)(=O)=O)c1`, for which the “inhibition” value was 2.05% (inactive).
As for `CS(=O)(=O)N(CC(=O)Nc1ccc2c(c1)OCO2)Cc1ccccc1`, the “inhibition” value was 6.14% (inactive).
With `O=C(NCc1ccc(F)cc1)c1c(O)c2cccc3c2n(c1=O)CCC3`, the molecule was called inactive.
As to `Cc1ccc(C(=O)Nc2nc3ccccc3n2CCN2CCCC2)cc1`, the “inhibition” value was 2.7% (inactive).
With `CCN1C(=O)c2c(C)nc3ccccc3c2C1=O`, the “inhibition” value is 13.7% (inactive).
With `COCCCN1C(=O)N(c2ccc(F)cc2)C(=O)C1CC(=O)Nc1ccc(OC)cc1` (configuration not stated), the “inhibition” value was 5.01% (inactive).
As to `NC(=S)N/N=C/c1ccc(-c2cccc([N+](=O)[O-])c2)o1`, the “inhibition” value was 0.68% (inactive).
As for `Cc1cc(C)c([N+](=O)[O-])cc1-c1ccc(/C=N/NC(=O)c2nonc2N)o1`, the “inhibition” value was 6.08% (inactive).
Same read-out and setting: to `O=C(NNC(=O)c1ccccc1O)c1ccc(-c2ccc([N+](=O)[O-])cc2)o1` belongs 5.68% (inactive).
For `N=C(c1cccc([N+](=O)[O-])c1)N1CCCCCC1`, the call was inactive.
For the molecule `Cc1ccc(C(=O)OCc2cn3ccccc3n2)cc1`, the “inhibition” value was 15.5% (inactive).
On the same count and under the same terms, to `COc1cccc(NC(=O)N2CCN(c3nnnn3-c3ccccc3)CC2)c1` belongs 9.9% (inactive).
For the molecule `Cc1ccc(-n2nc(C)c3c(C)c(CCC(=O)O)c(C)nc32)cc1`, the outcome was inactive.
In the case of `Cc1cc(=O)nc2c3ccccc3n(C(C)C(=O)NCCC(C)C)n12` (configuration not stated), the molecule was classed as inactive.
Turning to `O=C(COc1ccc(S(=O)(=O)N2CCCC2)cc1)NCCC1=CCCCC1`, the “inhibition” value is 22.5% (inactive).
For the molecule `CCN(CC)CCCNC(=O)c1cn(CCOC)c(=O)c2c1c1ccccc1n2C`, the “inhibition” value is 0.68% (inactive).
Turning to `COc1ccc(-n2nc(C(=O)NCc3ccco3)c3ccccc3c2=O)cc1`, the call was inactive.
Consider `Cc1cc(C)cc(-n2nnc(C(=O)NCc3ccco3)c2N)c1`, for which the “inhibition” value was 8.87% (inactive).
Same read-out and setting: the result for `CC1(C)CC2(CC(c3ccccc3F)c3ccc(O)c(O)c3O2)NC(=S)N1` (configuration not stated) reads 4.95% (inactive); that for `CCN1CCN(Cc2cc(=O)oc3ccc(C)cc23)CC1`, 8.25% (inactive).
`CCc1ccc2c(CN3CCC(C(=O)OC)CC3)cc(=O)oc2c1`: the molecule was classed as inactive.
Consider `C=C(Cl)COc1ccc2c(CCC)cc(=O)oc2c1`, for which the “inhibition” value was 4.09% (inactive).
Same read-out and setting: to `CCc1cc2c(CN3CCN(CC)CC3)cc(=O)oc2cc1O` belongs 14.2% (inactive).
Take `COc1ccc(S(=O)(=O)N2CCOC2CNC(=O)C(=O)NCc2ccccn2)cc1` (configuration not stated): the result was inactive.
The same measure, in the same setting: the result for `CC(C)C(C(=O)OCC(=O)c1ccc2c(c1)NC(=O)CO2)N1C(=O)c2ccccc2C1=O` (configuration not stated) reads “inactive”.
`COCCNC(C)C(=O)C12CC3CC(CC(C3)C1)C2` (configuration not stated): the “inhibition” value was 1.35% (inactive).
In the case of `Oc1ccc(/C=N/N2CCCCC2)c(O)c1O`, the call was inactive.
For `O=C(c1cc2ccccc2o1)N1CC=C(c2ccccc2)CC1`, the “inhibition” value is 10.7% (inactive).
Same read-out and setting: the result for `O=C(CCC(=O)NNc1nc2ccccc2c2nc(-c3ccccc3)nn12)NCCCN1CCOCC1` reads 0.82% (inactive); that for `Cc1ccc2nsnc2c1S(=O)(=O)N(CCO)Cc1cc2cc3c(cc2[nH]c1=O)OCCO3`, 2.05% (inactive).
Still for that read-out and setting: the result for `CCn1c(SCC(=O)NCC(=O)Nc2ccc(F)cc2)nnc1-c1ccncc1` reads 2.73% (inactive).
`CCn1c(=O)cc(SCC(=O)NCc2ccc(C)o2)c2ccccc21`: the “inhibition” value is 8.19% (inactive).
Turning to `Cc1cccc(OCc2nc3ccccc3c(=O)n2N)c1`, the outcome was inactive.
